# About 210 (19%) of roughly 1,100 compounds were called active. No rule for the calls is given here. These entries were drawn from the full list. Entries with a potency or affinity are not part of this list.
# Assay: cell viability loss from selected hits – cytotoxicity control for SV40 T antigen inhibitor project, dose response (AID 2102);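 also: cells exposed to compounds for 72 hours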
# Details: Host cell viability cytotoxicity counter-screen; series mostly up to 50 µM
row,SMILES,outcome
1,COc1cc(SC)ccc1C(=O)N1CCN(c2ccc(O)cc2)CC1,inactive
2,COc1cc(SC)ccc1C(=O)N1CCN(Cc2ccccc2)CC1,inactive
3,Cc1ccc(C)c(S(=O)(=O)Nc2ccc(O)cc2)c1,inactive
4,Oc1ccc2c(c1)oc1cc(O)ccc12,inactive
5,O=c1oc2cc(O)ccc2c2ccccc12,inactive
6,OC1CCN(C(=S)Nc2ccc(Nc3ccccc3)cc2)CC1,inactive
7,CN1CCN(c2nc(Nc3ccc(O)cc3)nc3ccccc23)CC1,inactive
8,OCCNc1nc(Nc2ccc(O)cc2)nc2ccccc12,inactive
9,Cc1ccc2oc(=O)c(/C=C(\O)C(C)(C)C)nc2c1,inactive
10,COc1ccc(N2CCN(C(=O)NC3CC(=O)N(c4ccc(OC)cc4)C3)CC2)cc1 (stereo not drawn),inactive
11,CNC(=S)N1CCN(c2ccc(OC)cc2)CC1,inactive
12,COc1ccc(CNC(=S)N/N=C/c2ccc(O)c(OC)c2)cc1,inactive
13,COc1ccc(NC2CCCN(C(=O)c3ccc(OC)o3)C2)cc1 (stereo not drawn),inactive
14,COc1cc2c(cc1NC(=S)Nc1ccccc1C)oc1ccccc12,inactive
15,COc1cc(/C=N/NC(=O)CC#N)cc(Br)c1O,inactive
16,COc1ccc(N2C(=O)CC(Sc3n[nH]c(-c4cccc(C)c4)n3)C2=O)cc1 (stereo not drawn),inactive
17,CC1=C(C#N)c2nc(N)c(C#N)c(C)c2/C1=C\c1ccc(-c2ccccc2C(=O)O)o1,inactive
18,COc1cc(/C=C2\N=C3CCCCCN3C2=O)ccc1O,inactive
19,O=c1/c(=C\c2cc([N+](=O)[O-])cc([N+](=O)[O-])c2O)sc2nc3ccccc3n12,inactive
20,O=C1C=C(Nc2ccc(O)cc2)CC(c2ccco2)C1 (stereo not drawn),inactive
21,O=C(O)/C=C/c1ccc(O)cc1,inactive
22,COc1cc(-c2nc(=S)[nH][nH]2)cc(OC)c1OC,inactive
23,C=CCn1c(CNc2ccccc2)nnc1SCC(=O)N/N=C/c1ccc(O)cc1O,inactive
24,O=C(N/N=C/c1ccc(O)cc1)c1csc2ccccc12,inactive
25,CCCn1c(=O)c2ccccc2n2c(=S)[nH]nc12,inactive

row,SMILES,outcome
1,CNC(=S)Nc1ccc(Nc2ccccc2)cc1,inactive
2,NC(=O)Nc1ccc(Nc2ccccc2)cc1,inactive
3,O=[N+]([O-])c1cccc(S(=O)(=O)N/N=C/c2ccc(O)cc2)c1,inactive
4,O=C(CN1C(=O)/C(=C/c2ccco2)SC1=S)Nc1ccc(C(=O)O)c(O)c1,inactive
5,COc1cc2c(cc1OC)C[N+](C)(C)CC2,inactive
6,COc1cc(/C=N/Nc2nncn2/N=C/c2ccc(O)c(OC)c2)ccc1O,inactive
7,N#CC1=C(N)NC(=S)C(C(N)=O)C1c1ccccc1F (stereo not drawn),inactive
8,CCNC(=S)Nc1cc(OCC)c(N2CCOCC2)cc1OCC,inactive
9,CCOc1cc(N2CCOCC2)c(OCC)cc1NC(C)C(=O)N1CCC(C)CC1 (stereo not drawn),inactive
10,COc1ccc(NC2CCCN(C(=O)CSc3ccccc3)C2)cc1 (stereo not drawn),inactive
11,CCOC(=O)C1=C(O)/C(=C\c2ccc(O)c(OCC)c2)N=C1C,inactive
12,O=c1oc2ccccc2c2oc3cc(O)c(O)cc3c12,inactive
13,O=C1NC(=O)C(c2ccccc2[N+](=O)[O-])=C1Nc1ccc(O)c(Cl)c1,inactive
14,COc1cc(/C=N/NC(=O)C2=NNC(=O)C2C)ccc1O (stereo not drawn),inactive
15,O=C(c1nnsc1S(=O)c1ccc(Cl)cc1)N1CCOCC1 (stereo not drawn),inactive
16,CN(C)c1ccc(NC(=O)CN2CCN(CC(=O)Nc3ccc(F)cc3)CC2)cc1,inactive
17,CCOc1cc(/C=C2\NC(=S)N(c3c(C)n(C)n(-c4ccccc4)c3=O)C2=O)ccc1O,inactive
18,O=S(=O)(NC1=NCCCCC1)c1ccc2sc(NS(=O)(=O)c3ccc4ccccc4c3)nc2c1,inactive
19,COc1cc(/C=C2\S/C(=N/S(=O)(=O)c3ccc(C)cc3)NC2=O)c([N+](=O)[O-])cc1OC,inactive
20,O=S(=O)(Nc1ccc(O)cc1)c1cccc2cccnc12,inactive
21,O=C(c1ccco1)N1CCN(C(=S)Nc2ccc(F)c(Cl)c2)CC1,inactive
22,CN(C)c1ccc(NC(=O)c2ccc(N3CCOCC3)nc2)cc1,inactive
23,COc1cc(C(c2c(C)[nH][nH]c2=O)c2c(C)[nH][nH]c2=O)ccc1OC(=O)c1cccc([N+](=O)[O-])c1,inactive
24,CCOC(=O)C1(C)C=C(Nc2ccc(O)cc2)C(=O)N1c1ccc(O)cc1 (stereo not drawn),inactive
25,Cn1c(=O)oc2cc(S(=O)(=O)Nc3ccc(O)cc3)ccc21,inactive

row,SMILES,outcome
1,CN(C)c1ccc(NC(=O)CSc2nnc(-c3ccco3)c(-c3ccco3)n2)cc1,inactive
2,N/C(=N\N=C\c1ccc(O)c(O)c1)c1nonc1N,inactive
3,COc1cc(/C(C)=N/NC(=O)Cc2c(C)[nH][nH]c2=O)ccc1O,inactive
4,CN=c1scc(C)n1/N=C/c1ccc(O)cc1,inactive
5,CC1=C(C(=O)c2ccccc2)C(c2ccc(O)cc2)NC(=S)N1 (stereo not drawn),inactive
6,Nc1nc2ccc(O)cc2s1,inactive
7,Cc1cc2c(n1-c1ccc(C(=O)O)cc1)CCCCC2,inactive
8,O=C(c1cccc(-c2ccc(O)cc2)c1)N1CCOCC1,inactive
9,CC(=O)Nc1ccc(S(=O)(=O)Nc2nc3ccccc3nc2Nc2ccc(O)cc2)cc1,inactive
10,CCOc1cc(/C=N\NC(=O)CC(=O)NCCc2ccccc2)ccc1O,inactive
11,Cc1cc(=O)[nH]c(N/N=C/c2c[nH]c3ccccc23)n1,inactive
12,CCn1cnc2cc(NCc3ccc(N(C)C)cc3)ccc21,inactive
13,C/C(=N\NC(=O)CSc1nc2ccccc2o1)c1ccc(O)cc1,inactive
14,Cc1cccc(N2NC(=O)/C(=C/c3ccc(-c4ccc(Cl)c(C(=O)O)c4)o3)C2=O)c1,inactive
15,C=CCn1c(SCC(=O)c2ccc(O)c(O)c2)nnc1-c1ccccc1OC,inactive
16,COc1cc(/C=N/NC(=O)c2cc(C3CC3)[nH]n2)ccc1O,inactive
17,COCCCNC(=S)N/N=C/c1ccc(O)cc1O,inactive
18,Nc1c(O)cccc1C(=O)O,inactive
19,NC(=O)N/N=C/c1c(Sc2nnnn2-c2ccccc2)nc2ccccn2c1=O,inactive
20,COc1ccc2c(c1OC)C(=O)N(c1ccc(O)cc1)C2,inactive
21,O=C1CCCC2=C1Sc1ccccc1N2,inactive
22,CCSC1(SCC)N=C(N)C2(C#N)C(c3ccc(OC)c(OC)c3OC)C12C#N (stereo not drawn),inactive
23,COc1cc(/C=N/NC(=O)c2nc(C)cc(C)n2)ccc1O,inactive

# — PubChem BioAssay AID2102 (Southern Research Specialized Biocontainment Screening …, 2009)
